# Results published in PubChem BioAssay (NCI).
# About 83,000 compounds went through this panel and 20% of them were active in at least one assay; those are over-represented in the sample as a whole.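 Each cell line was grown in a 96-well plate and treated with one concentration of compound for 48 hours. Values below 10 were considered active.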 A number with no mark means an inactive call. Active and inactive are the calls of the source.
# Test system: SF-268 CNS
# Assay: NCI-60 one-dose screen, 48 h (100 = growth as untreated, 0 = no growth, -100 = all killed)
# Conditions: 10 µM unless noted
row,Structure (SMILES),growth
1,CCN(CC)S(=O)(=O)c1ccc2[nH]c(=O)cc(C(=O)Nc3ccc(OC)cc3OC)c2c1,95%
2,COc1ccc(/C=C/C(=O)OCC(=O)NNC(=O)c2ccccc2)cc1OC,108%
3,COc1ncc(-c2ccc3ncnc(Nc4cccc(Cl)c4)c3c2)cc1N(S(C)(=O)=O)S(C)(=O)=O,73.2%
4,Cc1c(C(=O)NCc2ccccc2)[n+](=O)c2cc(F)ccc2n1[O-],111%
5,COc1cc(Br)c(OC)cc1Br,98.6%
6,CN1CCN(CCCOc2ccc3nc(Nc4ccc(C(F)(F)F)c(Cl)c4)ccc3c2)CC1,11.5%
7,CC(=O)c1cc(C(=O)c2ccc3c(c2)Sc2ccccc2N3)c2cc(C)ccn12,22.1%
8,Cc1cc(C(=O)O)c(N)c(C)n1,104%
9,c1ccc2c(c1)Oc1ccccc1C2C1c2ccccc2Oc2ccccc21,97.2%
10,CC/C=C\C[C@H](O)C/C=C1/C(=O)C(Cl)=C[C@@H]1C/C=C\CCCC(=O)O,55.9%
11,O=C(Nc1ccc(I)cc1)c1cc([N+](=O)[O-])ccc1O,39.4%
12,O=C(CSc1nc(-c2ccc(Cl)cc2)cn1-c1ccc(Cl)cc1)c1ccc(Br)cc1,78.1%
13,N#CC1=C(N)n2nc(-c3ccncc3)nc2NC1c1cccc2ccccc12 (stereo unspecified),94.5%
14,Cc1ccc2nc(-c3c(CCCO)noc3N)[nH]c(=O)c2c1,111%
15,COc1ccc(/C(=N\O)c2cc(OC)c(OC)c(OC)c2)c(OC)c1N,42.1%
16,CCOc1ccc(/C=C/C=N/NC(N)=S)cc1,92.1%
17,C=C1C(=O)O[C@H]2[C@H]1CC/C(COC(=O)NCCc1cccc(OC)c1)=C\CC[C@@]1(C)O[C@@H]21,55.4%
18,Cc1c(C2=NNC(c3ccc4c(c3)OCO4)C2)[n+]([O-])c2ccccc2[n+]1[O-] (stereo unspecified),114%
19,O=S(=O)(NCCCNc1cc(-c2cn(-c3ccccc3)nc2-c2cccc(O)c2)ccn1)c1ccc(Br)cc1,17.9%

row,Structure (SMILES),growth
1,COc1cccc2nc(Nc3ccc(NC(=O)c4ccc5ncccc5c4)cc3)ccc12,82.8%
2,COc1ncc(-c2ccc3ncnc(Nc4cccc(Cl)c4)c3c2)cc1NS(=O)(=O)CCN1CCOCC1,23%
3,O=C(OCCCCOC(=O)n1cnc2ccccc21)n1cnc2ccccc21,98.8%
4,Cc1cc(C)c2c(=O)[nH]c(SCC(=O)Nc3cccc(S(=O)(=O)N(C)C)c3)nc2n1,114%
5,Cc1ccc(S(=O)(=O)OCC(=O)Nc2ccc(C(=O)O)c(O)c2)cc1,97%
6,CN(C)c1nc(N)c(N=O)c(N)n1,110%
7,Cc1nc2scc(-c3ccccc3)n2c(=O)c1CCO,97.5%
8,Cc1ccc2c(c1)C(C)Cc1c(ncnc1-n1cnc3ccccc31)N2C (stereo unspecified),34.1%
9,O=S(=O)(NCCNc1cc(-c2cn(-c3ccccc3)nc2-c2ccccc2)ccn1)c1cccc2ccccc12,55%
10,CCCCCCOc1ccc(C2(Cl)c3ccccc3N(C)c3ccccc32)cc1,49.5%
11,CN(C)C1CCC(NC2=CC(=O)C=CC2=O)CC1 (stereo unspecified),99.9%
12,CC(=O)N1Cc2ccccc2C(C)Cc2cc(Cl)ccc21 (stereo unspecified),104%
13,NC(N)=NC(N)=Nc1ccccc1-c1ccccc1,113%
14,Cc1oc2ncnc(Nc3ccccc3)c2c1C(=O)NCCO,99.8%
15,Cc1cc(NC(=O)COC(=O)c2sc3cc(F)ccc3c2Cl)no1,120%
16,CC1(C)OC2COC3(C(=O)O)OC(C)(C)OC3C2O1 (stereo unspecified),95.9%
17,C/C(=C\c1csc(C)n1)[C@@H]1C[C@@H]2O[C@]2(C)CCC[C@H](C)[C@H](O)[C@@H](C)C(=O)C(C)(C)[C@@H](O)CC(=O)N1,-47.8% (active)
18,COc1cc2c(cc1OCCCCn1c(-c3cc(=O)c4ccccc4o3)nc3ccccc31)N=C[C@@H]1CCCN1C2=O,107%
19,COc1cc(-c2csc(NC(=O)c3cc(C(F)(F)F)cc(C(F)(F)F)c3)n2)cc(OC)c1OC,35.4%

# Test system: SF-295 CNS
# Assay: as above
# Conditions: 10 µM unless noted
row,Structure (SMILES),growth
1,CCN(CC)S(=O)(=O)c1ccc2[nH]c(=O)cc(C(=O)Nc3ccc(OC)cc3OC)c2c1,97.9%
2,COc1ccc(/C=C/C(=O)OCC(=O)NNC(=O)c2ccccc2)cc1OC,89.6%
3,COc1ncc(-c2ccc3ncnc(Nc4cccc(Cl)c4)c3c2)cc1N(S(C)(=O)=O)S(C)(=O)=O,76%
4,Cc1c(C(=O)NCc2ccccc2)[n+](=O)c2cc(F)ccc2n1[O-],88.4%
5,COc1cc(Br)c(OC)cc1Br,94.7%
6,CN1CCN(CCCOc2ccc3nc(Nc4ccc(C(F)(F)F)c(Cl)c4)ccc3c2)CC1,-52.8% (active)
7,CC(=O)c1cc(C(=O)c2ccc3c(c2)Sc2ccccc2N3)c2cc(C)ccn12,-1.7% (active)
8,Cc1cc(C(=O)O)c(N)c(C)n1,111%
9,c1ccc2c(c1)Oc1ccccc1C2C1c2ccccc2Oc2ccccc21,96.1%
10,CC/C=C\C[C@H](O)C/C=C1/C(=O)C(Cl)=C[C@@H]1C/C=C\CCCC(=O)O,89.2%
11,O=C(Nc1ccc(I)cc1)c1cc([N+](=O)[O-])ccc1O,33.7%
12,O=C(CSc1nc(-c2ccc(Cl)cc2)cn1-c1ccc(Cl)cc1)c1ccc(Br)cc1,52.1%
13,N#CC1=C(N)n2nc(-c3ccncc3)nc2NC1c1cccc2ccccc12 (stereo unspecified),90.5%
14,Cc1ccc2nc(-c3c(CCCO)noc3N)[nH]c(=O)c2c1,99.6%
15,COc1ccc(/C(=N\O)c2cc(OC)c(OC)c(OC)c2)c(OC)c1N,-9.97% (active)
16,CCOc1ccc(/C=C/C=N/NC(N)=S)cc1,96.7%
17,C=C1C(=O)O[C@H]2[C@H]1CC/C(COC(=O)NCCc1cccc(OC)c1)=C\CC[C@@]1(C)O[C@@H]21,89.2%
18,Cc1c(C2=NNC(c3ccc4c(c3)OCO4)C2)[n+]([O-])c2ccccc2[n+]1[O-] (stereo unspecified),105%
19,O=S(=O)(NCCCNc1cc(-c2cn(-c3ccccc3)nc2-c2cccc(O)c2)ccn1)c1ccc(Br)cc1,-55.2% (active)

row,Structure (SMILES),growth
1,COc1cccc2nc(Nc3ccc(NC(=O)c4ccc5ncccc5c4)cc3)ccc12,6.41% (active)
2,COc1ncc(-c2ccc3ncnc(Nc4cccc(Cl)c4)c3c2)cc1NS(=O)(=O)CCN1CCOCC1,-24.1% (active)
3,O=C(OCCCCOC(=O)n1cnc2ccccc21)n1cnc2ccccc21,98.3%
4,Cc1cc(C)c2c(=O)[nH]c(SCC(=O)Nc3cccc(S(=O)(=O)N(C)C)c3)nc2n1,139%
5,Cc1ccc(S(=O)(=O)OCC(=O)Nc2ccc(C(=O)O)c(O)c2)cc1,110%
6,CN(C)c1nc(N)c(N=O)c(N)n1,127%
7,Cc1nc2scc(-c3ccccc3)n2c(=O)c1CCO,102%
8,Cc1ccc2c(c1)C(C)Cc1c(ncnc1-n1cnc3ccccc31)N2C (stereo unspecified),-11.4% (active)
9,O=S(=O)(NCCNc1cc(-c2cn(-c3ccccc3)nc2-c2ccccc2)ccn1)c1cccc2ccccc12,35.9%
10,CCCCCCOc1ccc(C2(Cl)c3ccccc3N(C)c3ccccc32)cc1,28.9%
11,CN(C)C1CCC(NC2=CC(=O)C=CC2=O)CC1 (stereo unspecified),128%
12,CC(=O)N1Cc2ccccc2C(C)Cc2cc(Cl)ccc21 (stereo unspecified),110%
13,NC(N)=NC(N)=Nc1ccccc1-c1ccccc1,113%
14,Cc1oc2ncnc(Nc3ccccc3)c2c1C(=O)NCCO,100%
15,Cc1cc(NC(=O)COC(=O)c2sc3cc(F)ccc3c2Cl)no1,112%
16,CC1(C)OC2COC3(C(=O)O)OC(C)(C)OC3C2O1 (stereo unspecified),103%
17,C/C(=C\c1csc(C)n1)[C@@H]1C[C@@H]2O[C@]2(C)CCC[C@H](C)[C@H](O)[C@@H](C)C(=O)C(C)(C)[C@@H](O)CC(=O)N1,-64.6% (active)
18,COc1cc2c(cc1OCCCCn1c(-c3cc(=O)c4ccccc4o3)nc3ccccc31)N=C[C@@H]1CCCN1C2=O,113%
19,COc1cc(-c2csc(NC(=O)c3cc(C(F)(F)F)cc(C(F)(F)F)c3)n2)cc(OC)c1OC,33.9%
